In all, about 69,000 compounds went through this assay and about 8,600 (12%) showed an effect of 50% or more. This excerpt belongs to a sample that is enriched for strong results.

In the assay the test system is Plasmodium berghei. Put plainly: Screen against P. berghei liver stage (PbLuc), transformed with Luciferase, at 10uM. The settings on record: tested at 10 uM. The class given is functional, HepG2.
For `COC(=O)Cn1c(C)cc(=O)n2nc(-c3cccs3)nc12`, the INHIBITION is recorded as 29.2%. As to `CN(C)c1cc2c(nn1)CCN(C(=O)c1cc3c(s1)CCCC3)C2`, the INHIBITION was -2.13%.

For `Cn1cc(NC(=O)NC2CCCN(c3ccccc3Cl)C2=O)cn1` (stereo unspecified), the INHIBITION is listed as 24.8%. Turning to `CCN1CC2(CCCCN2C(=O)c2ccsc2)CC1=O` (stereo unspecified), the INHIBITION is -8.51%. With `O=C(Cc1ccc(F)cc1)N1CCN(CC(O)c2ccccc2)CC1` (stereo unspecified), the INHIBITION stood at 29.7%. Under `CCc1ncc(C(=O)N(C)Cc2cc(-c3ccncc3)no2)cn1` stands 59.7%; under `Cc1nc(N2CCCN(c3ncccn3)CC2)c2cnn(C)c2n1`, -9.29%. On to `CCn1cc(-c2nccnc2C2CCCN(C(C)=O)C2)cn1` (stereo unspecified), for which the INHIBITION turned out to be -14.2%.

`Cn1c(CN2CCCC2)nnc1C1CCCN(C(=O)CN2CCCC2)C1` (stereo unspecified): the INHIBITION is recorded as 21.2%. For `COc1ccc(C(C)NCc2ccsc2)cc1Cn1cccn1` (stereo unspecified), the INHIBITION is 10.6%. In the case of `O=C([C@@H]1C[C@@H]2CCN(C3CCOCC3)C[C@@H]2O1)N1CCCC1` it was -24.1%. In the case of `Cc1cnc(NCCCN2CCCCC2CO)nc1` (stereo unspecified) it was 20.8%; in that of `COCc1ccccc1CNc1nnc(C)c(C)c1C#N`, 22.9%; in that of `CCN(CC)C(=O)N1CCOCC1c1c(C)nn(C)c1C` (stereo unspecified), 10.7%. Consider `O=C(NC(c1ccc(Cl)cc1)C(F)(F)F)c1nc(=O)[nH][nH]1` (stereo unspecified), for which the INHIBITION is 66.8%. As for `Cc1ccc(CN2CCC3(CC2)C(=O)NCCN3CC2CC2)o1`, the INHIBITION came to 89.3%. For the molecule `Cc1[nH]c2c(C)ccc(C)c2c1CC(=O)NCCNc1cccnc1`, the INHIBITION was -17.2%. As for `O=c1c2cccc(Cl)c2ncn1C1CCNC1` (stereo unspecified), the INHIBITION was 56.3%. Take `CNS(=O)(=O)CC(=O)N1CCC(c2cc3ccccc3[nH]2)CC1`: the INHIBITION amounted to 18.6%. In the case of `O=C(C1CC1)N1CC[C@@H]2[C@H](CC1)N(Cc1cccnc1)CCS2(=O)=O` it was -49.8%. With `CCOc1cc(NC(=O)N2CCC3(CCOCC3)C2)ccc1C`, the INHIBITION is -38.1%. In the case of `O=C(NCc1csc(Br)c1)N1CCC(O)CC1`, the INHIBITION was determined as -0.822%. Turning to `O=C(CCN1CCC(C(=O)c2cc(F)ccc2F)CC1)NC1CCCC1`, the INHIBITION came out at 36.2%. In the case of `Cc1nnc(NC(=O)CN2CCCC2c2c(C)nn(C)c2C)s1` (stereo unspecified) it was -24.2%; in that of `COc1ccccc1C1CC(=O)Nc2c1c(=O)[nH]n2C1CCCC1` (stereo unspecified), 11.7%; in that of `COCCC1(CO)CCCN(C(=O)c2cccnc2OC)C1` (stereo unspecified), 43.4%. Take `Cc1noc2nc3c(c(C(=O)/N=c4\[nH]nc(C(C)C)s4)c12)CCC3`: the INHIBITION is reported as 38%. For `CN(Cc1cc(C2CC2)[nH]n1)C(=O)c1ccccc1C1CCNC1` (stereo unspecified), the INHIBITION turned out to be 51.3%. In the case of `CC(C(=O)N1CCCN(c2ccccc2C#N)CC1)n1cccn1` (stereo unspecified) it was -6.44%; in that of `CCN(CC)C(=O)CN(C)C(=O)c1ccc(-c2ccsc2)nc1C`, 59.5%. Take `Cc1ccccc1C1(CNC(=O)c2ccc(S(C)(=O)=O)cc2)CC1`: the INHIBITION is given as 30.3%. Regarding `Cc1ccc(CN2CCN(Cc3cc(C)n[nH]3)CC2CCO)cc1` (stereo unspecified), the INHIBITION is -0.529%.

For the molecule `NC(=O)c1ccc(-n2ccnc2C2CC2)cc1N1CCCC1`, the INHIBITION is 36.3%. With `OC(COCc1cccs1)Cn1cc(-n2cccc2)cn1` (stereo unspecified), the INHIBITION amounted to 8.46%. In the case of `Cc1ccc(N2CC[C@H]3[C@@H]2CCC(=O)N3CCN2CCOCC2)nn1` it was 18.7%; in that of `Cc1nn(C)c2cn(CC(=O)N3CCN(c4ccccn4)CC3)nc12`, 30%. Take `CS(=O)(=O)N1C[C@@H](C(=O)Nc2cnccn2)C[C@H]2OCC[C@H]21`: the INHIBITION worked out at 39.3%.

`COc1cc(C2SCC(=O)Nc3n[nH]cc32)cc(OC)c1O` (stereo unspecified): the INHIBITION came out at 60.7%. For the molecule `Cc1cnc(C2(C)CCN(Cc3cscn3)CC2)s1`, the INHIBITION is given as -6.92%.

With `CCC(O)CN(Cc1ccccc1)S(=O)(=O)c1cnc(C)s1` (stereo unspecified), the INHIBITION is listed as 52.6%. Take `CCCS(=O)(=O)NC1CCN(c2cccc(F)c2C#N)CC1`: the INHIBITION is on record as 25.4%. `O=C(c1ccc(=O)[nH]n1)N(CCO)Cc1cc(Br)ccc1F`: the INHIBITION was 23.1%. With `CC(C)Cc1cc(CNC(=O)c2cccc3c2NCCC3)no1`, the INHIBITION came to 44.3%.

Turning to `CCc1c(C)nc2n(c1=O)CC(C(=O)NCc1cccs1)CS2` (stereo unspecified), the INHIBITION came to 35.8%.

As to `O=C(c1ccc2c(c1)COC2)N1CCN(CCO)CC1`, the INHIBITION is 21.5%. For `Cc1nc2c(c(=O)[nH]1)CCN(C(=O)c1cccc3nccnc13)C2`, the INHIBITION came out at 46%. As for `CC(C)NC(=O)C[C@@H]1CCNC[C@@H]1Cc1cc(-c2ccccc2)on1`, the INHIBITION came to 59.8%.

Consider `Cc1cnn(CC2CCCN2C(=O)c2nccnc2N)c1` (stereo unspecified), for which the INHIBITION stood at 43.2%. `O=S1(=O)[C@@H](c2ccccc2)[C@H](CO)CN1C1CC1`: the INHIBITION is on record as -1.99%. For the molecule `CN(C)C(=O)CN1CCC2(CCN(Cc3nccs3)CC2)C1=O`, the INHIBITION worked out at -21.3%. Under `CSc1cccc(CN2CCC(CCC(=O)Nc3ccccc3)CC2)c1` stands 47.7%.

For the origin of these results see ChEMBL document CHEMBL4513216, “Probing the Open Global Health Chemical Diversity Library for Multistage-Active Starting Points for Next-Generation Antimalarials” (ACS Infect Dis, 2020).
